Test results from a collection of fitness landscapes (doi:10.1016/j.celrep.2020.107928).
The full ranking holds about 81,000 sequences; the median of “one-hybrid fitness for binding NBS DNA” is about -0.1, and the highest 2% start at about 0.36. The sample holds the highest values, similar sequences and a random draw of the others, so the mix is not that of the screen.

B1: Caulobacter ParB omega fusion; a variant is named by its letters at X, in order, B8GW30 (parent)
chain: MESVVVGEPGMSEGRRGLGRGLSALLGEVDAAPAQAPGEQLGGSREAPIEILQRNPDQPRRTFREEDLEDLSNSIREKGVLQPILVRPSPDTAGEYQIVAGERAWRAAQRAGLKTVPIMVRELDDLAVLEIGIIENVQRADLNVLEEALSYKVLMEKFERTQENIAQTIGKSXSHVANXMRLLXLPDEVQSYLVSGELTAXHARAIAAAADPVALAKQIIEGGLSVRETEALARKAPNLSAGKSKGGRPPRVKDTDTQALESDLSSVLGLDVSIDHRGSTGTLTITYATLEQLDDLCNRLTRGI

Variants of: B1
Test: one-hybrid fitness for binding NBS DNA (the Noc-binding site; scaled: cognate 1, non-cognate 0); higher = stronger binding
Conditions: with NBS DNA site
Outline: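 Values were rescaled so that cognate is 1 and non-cognate is 0. Each is a fitness, the log change in a variant's read ratio to wild type from Illumina reads of plasmids before and after selection, with three replicate libraries pooled and variants under 10 reads dropped. Selection of the Caulobacter ParB libraries, four specificity codons randomised, used E. coli USO with a HIS3 reporter, site 19 bp from the promoter, on M9-minus-histidine with 0.1 mM IPTG and 5 mM 3-AT for 48 hours at 37°C.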

| Variant | one-hybrid fitness for binding NBS DNA |
| --- | --- |
| QQIY | ≤ 0.2 |
| QQIC | ≤ 0.2 |
| QQPP | ≤ 0.2 |
| QQIR | 0.435 |
| QQPR | 0.365 |
| QQPN | ≤ 0.2 |
| IMNC | ≤ 0.2 |
| QCIE | ≤ 0.2 |
| GPNL | ≤ 0.2 |
| RRIT | 0.788 |
| RRIP | ≤ 0.2 |
| RPPT | ≤ 0.2 |
| RCIT | 0.289 |
| RRPT | 0.694 |
| RCPT | ≤ 0.2 |
| QIKI | ≤ 0.2 |
| GQNR | ≤ 0.2 |
| PQLG | ≤ 0.2 |
| QMQR | 0.55 |
| QMRR | 1.02 |
| NMRR | ≤ 0.2 |
| QMHN | ≤ 0.2 |
| QMER | 0.324 |

| Variant | one-hybrid fitness for binding NBS DNA |
| --- | --- |
| QMHR | 0.647 |
| QMQD | ≤ 0.2 |
| QMYR | 0.507 |
| QMHP | ≤ 0.2 |
| QMQN | ≤ 0.2 |
| QMYF | ≤ 0.2 |
| DMRR | ≤ 0.2 |
| YCIR | ≤ 0.2 |
| PWLA | ≤ 0.2 |
| PATL | ≤ 0.2 |
| QMGR | 0.591 |
| QMGK | 0.221 |
| QMIP | ≤ 0.2 |
| QMIR | 0.398 |
| QMPR | 0.323 |
| QMNH | 0.284 |
| QMDR | 0.403 |
| QMNR | 0.637 |
| QMGC | ≤ 0.2 |
| QMNN | ≤ 0.2 |
| QMDD | ≤ 0.2 |
| QMDF | ≤ 0.2 |
| KASM | ≤ 0.2 |

| Variant | one-hybrid fitness for binding NBS DNA |
| --- | --- |
| RNWE | ≤ 0.2 |
| WRSG | ≤ 0.2 |
| HNPS | ≤ 0.2 |
| AKVR | ≤ 0.2 |
| ERAT | ≤ 0.2 |
| FHRT | ≤ 0.2 |
| HTGY | ≤ 0.2 |
| KAEC | ≤ 0.2 |
| QAVP | ≤ 0.2 |
| CWTT | ≤ 0.2 |
| THIP | ≤ 0.2 |
| NAAC | ≤ 0.2 |
| FHTW | ≤ 0.2 |
| GAEY | ≤ 0.2 |
| QISP | ≤ 0.2 |
| QSSD | ≤ 0.2 |
| QISS | 0.228 |
| QISR | 0.386 |
| QKSR | 0.65 |
| QSSP | ≤ 0.2 |
| QHSR | 0.51 |
| QSSR | 0.526 |
| QHSN | ≤ 0.2 |

| Variant | one-hybrid fitness for binding NBS DNA |
| --- | --- |
| QHSD | ≤ 0.2 |
| QKSN | ≤ 0.2 |
| QKSD | ≤ 0.2 |
| RKLW | ≤ 0.2 |
| VHYS | ≤ 0.2 |
| PGDT | ≤ 0.2 |
| KQTL | ≤ 0.2 |
| HGQT | ≤ 0.2 |
| APTM | ≤ 0.2 |
| HNIL | ≤ 0.2 |
| QTSR | 0.786 |
| QASR | 0.482 |
| QPSH | ≤ 0.2 |
| QASP | ≤ 0.2 |
| QGSR | ≤ 0.2 |
| QCSR | 0.614 |
| QWSR | 0.229 |
| QPSR | 0.44 |
| QASH | ≤ 0.2 |
| QPSP | ≤ 0.2 |
| QTSD | ≤ 0.2 |
| QTSH | 0.321 |
